Data reported in PubChem BioAssay AID1159580 (chemical genetic matrix, 2015).
Several values for one entry are separate records, joined by “and”; a condition that tells them apart may be missing. Identical values can stand only once. The campaign covered roughly 5,500 compounds. About 2,000 (36%) were called active. Another 18% or so got no clear call; they are omitted. Rule as the data show it: active = normalized growth mostly below about 0.91 (no sharp cut-off); inconclusive = no clear call, values can overlap the other calls; inactive = mostly above about 0.92. The list shows a part of the results.

Experiment: chemical genetic growth profiling, strain panel (AID 1159580);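 also: tested at 20 µM; growth read once vehicle control cultures reached saturation at 30 °C; 1 = growth at the plate median or of vehicle wells; lower values mean less growth of the strain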
Details: S. cerevisiae deletion strains, growth OD

Measured: normalized growth

Cn1cnc2c1c(=O)[nH]c(=O)n2C
inactive: locus YAL013W, strain DEP1, stronger effect = lower value 1.01 | locus YAL021C, strain ccr4, stronger effect = lower value 0.952 | locus YAL026C, strain drs2, stronger effect = lower value 0.989 | locus YAL030W, strain snc1, stronger effect = lower value 0.985 | locus YAL040C, strain CLN3, stronger effect = lower value 0.992 | locus YBL061C, strain skt5, stronger effect = lower value 0.985 | locus YBR009C, strain hhf1, stronger effect = lower value 0.997 | locus YBR021W, strain FUR4, stronger effect = lower value 0.991 | locus YBR023C, strain chs3, stronger effect = lower value 1 | locus YBR171W, strain sec66, stronger effect = lower value 0.99 | locus YBR229C, strain ROT2, stronger effect = lower value 1.01 | locus YBR231C, strain swc5, stronger effect = lower value 0.985 | locus YBR279W, strain paf1, stronger effect = lower value 0.997 | locus YCL011C, strain gbp2, stronger effect = lower value 0.978 | locus YCL016C, strain dcc1, stronger effect = lower value 0.993 | locus YCL029C, strain bik1, stronger effect = lower value 1.03 | locus YCL061C, strain MRC1 (second series), stronger effect = lower value 1.01 | locus YCL061C, strain MRC1, stronger effect = lower value 0.984 | locus YCL069W, strain vba3, stronger effect = lower value 0.983 | locus YCR088W, strain abp1, stronger effect = lower value 0.991 | locus YDL005C, strain med2, stronger effect = lower value 0.989 | locus YDL035C, strain GPR1, stronger effect = lower value 1.01 | locus YDL040C, strain nat1, stronger effect = lower value 0.992 | locus YDL074C, strain BRE1, stronger effect = lower value 1.02 | locus YDL101C, strain DUN1, stronger effect = lower value 1.02 | locus YDL134C, strain PPH21, stronger effect = lower value 1.01 | locus YDL185W, strain tfp1, stronger effect = lower value 1.01 | locus YDL192W, strain arf1, stronger effect = lower value 1.01 | locus YDR001C, strain nth1, stronger effect = lower value 0.984 | locus YDR069C, strain doa4, stronger effect = lower value 0.959 | locus YDR101C, strain arx1, stronger effect = lower value 1.01 | locus YDR137W, strain rgp1, stronger effect = lower value 1.03 | locus YDR150W, strain NUM1, stronger effect = lower value 1.01 | locus YDR159W, strain sac3, stronger effect = lower value 0.973 | locus YDR162C, strain NBP2, stronger effect = lower value 1.01 | locus YDR195W, strain ref2 0.944 | locus YDR297W, strain sur2, stronger effect = lower value 0.991 | locus YDR318W, strain mcm21, stronger effect = lower value 1.03 | locus YDR334W, strain swr1, stronger effect = lower value 0.98 | locus YDR335W, strain msn5, stronger effect = lower value 0.976 | locus YDR363W, strain ESC2, stronger effect = lower value 0.998 | locus YDR388W, stronger effect = lower value 1.01 | locus YDR392W, strain spt3, stronger effect = lower value 0.993 | locus YDR502C, strain sam2, stronger effect = lower value 1 | locus YEL003W, strain gim4, stronger effect = lower value 0.988 | locus YEL037C, strain rad23, stronger effect = lower value 0.993 | locus YEL061C, strain CIN8 (second series), stronger effect = lower value 0.974 | locus YEL061C, strain CIN8, stronger effect = lower value 1.01 | locus YER002W, strain NOP16, stronger effect = lower value 1.04 | locus YER015W, strain faa2, stronger effect = lower value 0.981 | locus YER016W, strain bim1, stronger effect = lower value 0.991 | locus YER110C, stronger effect = lower value 1.01 | locus YER111C, strain swi4, stronger effect = lower value 0.985 | locus YER155C, strain BEM2 (second series), stronger effect = lower value 1 | locus YER155C, strain BEM2, stronger effect = lower value 1.01 | locus YER167W, strain BCK2, stronger effect = lower value 1.01 | locus YFR010W, strain ubp6, stronger effect = lower value 0.971 | locus YGL078C, strain dbp3, stronger effect = lower value 1.01 | locus YGL086W, strain mad1, stronger effect = lower value 1 | locus YGL167C, strain pmr1, stronger effect = lower value 0.976 | locus YGL173C, strain kem1, stronger effect = lower value 0.988 | locus YGL227W, strain vid30, stronger effect = lower value 0.994 | locus YGL240W, strain doc1, stronger effect = lower value 0.966 | locus YGL248W, strain PDE1, stronger effect = lower value 1.01 | locus YGL253W, strain hxk2, stronger effect = lower value 0.99 | locus YGR078C, strain PAC10, stronger effect = lower value 1.01 | locus YGR135W, strain pre9, stronger effect = lower value 1.02 | locus YGR229C, strain SMI1, stronger effect = lower value 1.02 and 1.05 | locus YGR252W, strain gcn5, stronger effect = lower value 1.01 | locus YHR013C, strain ard1, stronger effect = lower value 0.961 | locus YHR027C, strain rpn1, stronger effect = lower value 0.972 | locus YHR030C, strain SLT2, stronger effect = lower value 1.01 and 0.97 | locus YHR079C, strain IRE1 (second series), stronger effect = lower value 1.02 | locus YHR079C, strain IRE1, stronger effect = lower value 0.996 | locus YHR094C, strain hxt1, stronger effect = lower value 1.01 | locus YHR129C, strain ARP1, stronger effect = lower value 1.01 | locus YHR142W, strain chs7, stronger effect = lower value 0.999 | locus YHR200W, strain rpn10, stronger effect = lower value 1 | locus YIL066C, strain RNR3, stronger effect = lower value 1.02 | locus YIL073C, strain SPO22, stronger effect = lower value 1.05 | locus YIL125W, strain kgd1, stronger effect = lower value 1.01 | locus YIR030C, strain dcg1, stronger effect = lower value 1.01 | locus YJL092W, strain hpr5, stronger effect = lower value 0.989 | locus YJL095W, strain BCK1 (second series), stronger effect = lower value 0.996 | locus YJL095W, strain BCK1, stronger effect = lower value 1.03 and 0.985 | locus YJL115W, strain asf1, stronger effect = lower value 0.976 | locus YJL129C, strain trk1, stronger effect = lower value 0.963 | locus YJL134W, strain LCB3, stronger effect = lower value 1.01 | locus YJL154C, strain vps35, stronger effect = lower value 0.995 | locus YJL164C, strain tpk1, stronger effect = lower value 0.978 | locus YJL166W, strain qcr8, stronger effect = lower value 0.992 | locus YJL168C, strain set2, stronger effect = lower value 1.01 | locus YJL187C, strain SWE1 (second series), stronger effect = lower value 1.03 | locus YJL187C, strain SWE1, stronger effect = lower value 0.983 | locus YJR043C, strain POL32, stronger effect = lower value 1.01 | locus YJR066W, strain TOR1, stronger effect = lower value 0.963
